Laboratory results from PubChem BioAssay (NCATS).
Results filed as inconclusive are left out. Entries that show only a call come without a potency. Unmarked numbers belong to inactive results. Calls of active or inactive are those of the source. Calls come from the whole dose curve; as a rule, active = well fitted cell-killing curve with a large enough effect; inconclusive = small, poorly fitted or top-dose-only effect, or effect the other way; inactive = flat fitted curve, though single readings scatter.

The compounds below were run on CAOV3 (assay: Primary qHTS to identify gynecologic anti-cancer compounds using libraries of approved drugs and bioactive compounds (AID 1345084; note: nearly all actives have a fitted effect of over 55% in size)). Details: Gynecologic cancer cell panel viability, ATPlite luminescence, 48 h; series mostly up to 57.5 µM.
From the text: National Center for Advancing Translational Sciences [NCATS] Assay Overview: Chemotherapeutic drug responses vary from cancer to cancer and from patient to patient. These variations could be caused by a number of factors including patient genomic background, tumor mutations, tumor heterogeneity, and aspects of drug treatment. Chemotherapeutic drug resistance is also a common issue and can lead to ineffective treatment and patient death. Here we have profiled the cell killing effects of thousands of compounds to characterize the responses in three gynecological cancers, identify cancer-selective compounds, and understand the diversity of responses to these compounds from pan-cancer suppressors to single cell line selective compounds. In this assay, we screened a 7,914 compound drug library that included approved drug and bioactive compounds in six ovarian, three cervical, and […] placental cancer cell lines using the ATPlite assay for cell viability. […] The cervical cancer cell lines included HeLa, Ca Ski, and C-33 A. The placental cancer cell lines included JEG-3. HEK 293T cells were used as the control cell line to determine the selectivity index. ATPlite is a luminescence based assay reliant on the conversion of a luciferase substrate to light in the presence of ATP. As a cytotoxic compound will suppress growth and decrease the number of cells, the concentration of ATP will decrease, and less light signal will be detected in the well.
Assay Protocol Summary: 1,000 cells in 4 uL of media were dispensed into white, solid bottom 1536-well plates using a Multidrop Combi (Thermo Scientific). The Assay plates were incubated for 16 hours at 37 C with 5% CO2 in assay plates, followed by the addition of 23 nL of DMSO or drug dissolved in DMSO. Each compound was assayed in five concentrations (0.092, 0.46, 2.3, 11.5, and 57.5 uM), using the automated Wako 1536 Pin Tool workstation and incubated at 37 C with 5% CO2 48 hours. 4 uL of ATPlite, the ATP monitoring reagent, was then added to the each well of the assay plates using the Multidrop Combi reagent dispenser followed by incubation for 15 minutes at room temperature. The resulting luminescence was measured using the ViewLux plate reader.
Potency is the fitted concentration of half-maximal effect.

Q: With `O=C(Oc1ccccc1C(=O)O)c1ccccc1O` as the compound, how does the Potency read?
A: Its Potency is “inactive”.

Q: With `C[C@@H]1CC[C@@]2(OC1)O[C@H]1C[C@H]3[C@@H]4CC[C@H]5C[C@@H](O)CC[C@]5(C)[C@H]4CC(=O)[C@]3(C)[C@H]1[C@@H]2C` as the compound, how does the activity change, negative = cytotoxicity read?
A: The activity change, negative = cytotoxicity was -7.17% [at 6.55 µM].

Q: Which Potency does the source give for `CC1(C)OC(=O)NC1=O` here?
A: The Potency was “inactive”.

Q: Which Potency does the source give for `C=Cc1c(C)c2cc3[nH]c(cc4nc(cc5nc(cc1[nH]2)C(C)=C5CCC(=O)O)C(CCC(=O)O)=C4C)c(C)c3C=C` here?
A: The Potency was “inactive”.

Q: How did the Potency turn out when `Oc1cccc(O)c1` was run?
A: The Potency was “inactive”.

Q: With `COc1ccccc1O` as the compound, how does the Potency read?
A: The Potency was “inactive”.

Q: How did the Potency turn out when `O=C1Nc2ccc(Cl)cc2[C@@](C#CC2CC2)(C(F)(F)F)O1` was run?
A: The Potency was “inactive”.

Q: How did the Potency turn out when `O=C(O)CN1C(=O)c2cccc3cccc(c23)C1=O` was run?
A: Its Potency is “inactive”.

Q: Which Potency does the source give for `CC(=O)OCC(=O)[C@@]1(O)CC[C@H]2[C@@H]3CCC4=CC(=O)CC[C@]4(C)[C@H]3C(=O)C[C@@]21C` here?
A: The Potency was “inactive”.

Q: For `O=C1OC(OC(=O)c2cccnc2Nc2cccc(C(F)(F)F)c2)c2ccccc21` (stereo not given), which Potency is on record?
A: The Potency was “inactive”.

Q: `CCCCN1CCCC[C@H]1C(=O)Nc1c(C)cccc1C` was tested. Which Potency did it give?
A: The Potency was “inactive”.

Q: `CCC(=O)c1ccc(O)cc1` was tested. Which Potency did it give?
A: Its Potency is “inactive”.

Q: `COc1ccc(Cl)cc1C(=O)NCCc1ccc(S(=O)(=O)NC(=O)NC2CCCCC2)cc1` was tested. Which Potency did it give?
A: Its Potency is “inactive”.

Q: Which Potency does the source give for `Cc1cccc(Nc2cc(Cl)nc(SCC(=O)O)n2)c1C` here?
A: The Potency was “inactive”.

Q: `COC(=O)C1=C(C)NC(C)=C(C(=O)OC)C1c1ccccc1[N+](=O)[O-]` was tested. Which Potency did it give?
A: The Potency was “inactive”.

Q: For `CC(=O)O[C@@]12CO[C@@H]1C[C@H](O)[C@@]1(C)C(=O)[C@H](O)C3=C(C)[C@@H](OC(=O)[C@H](O)[C@@H](NC(=O)OC(C)(C)C)c4ccccc4)C[C@@](O)([C@@H](OC(=O)c4ccccc4)[C@H]21)C3(C)C`, which Potency is on record?
A: The Potency was “inactive”.

Q: With `NC(=O)NC(=O)Cc1ccccc1` as the compound, how does the Potency read?
A: The Potency was “inactive”.

Q: How did the Potency turn out when `CC(=O)Oc1c(C)c(C)c2c(c1C)CC[C@@](C)(CCC[C@H](C)CCC[C@H](C)CCCC(C)C)O2` was run?
A: The Potency was “inactive”.

Q: With `CC(CN(C)C)CN1c2ccccc2CCc2ccccc21` (stereo not given) as the compound, how does the Potency read?
A: The Potency was “inactive”.

Q: For `CCCCC/C(C=O)=C\c1ccccc1`, which Potency is on record?
A: The Potency was “inactive”.

Q: For `Cc1c(O)cccc1C(=O)N[C@@H](CSc1ccccc1)[C@H](O)CN1C[C@H]2CCCC[C@H]2C[C@H]1C(=O)NC(C)(C)C`, which Potency is on record?
A: The Potency was “inactive”.

Q: With `Oc1ccc(C(O)CNCCCCCCNCC(O)c2ccc(O)c(O)c2)cc1O` (stereo not given) as the compound, how does the Potency read?
A: Its Potency is “inactive”.

Q: How did the Potency turn out when `Cc1ncc([N+](=O)[O-])n1CC(O)CCl` (stereo not given) was run?
A: Its Potency is “inactive”.

Q: With `c1ccc(CN(CC2=NCCN2)c2ccccc2)cc1` as the compound, how does the Potency read?
A: Its Potency is “inactive”.

Q: With `C[C@H](N)[C@H](O)c1cccc(O)c1` as the compound, how does the Potency read?
A: Its Potency is “inactive”.

Q: For `NCCNCCNCCNCCN`, which activity change, negative = cytotoxicity is on record?
A: Its activity change, negative = cytotoxicity is 11.8% [at 11.6 µM].

Q: For `COc1cc(C)c(Cc2cnc(N)nc2N)cc1OC`, which Potency is on record?
A: Its Potency is “inactive”.

Q: `CC(C(O)c1ccc(O)cc1)N1CCC(Cc2ccccc2)CC1` (stereo not given) was tested. Which Potency did it give?
A: The Potency was “inactive”.

Q: With `CC[C@@]1(c2ccccc2)NC(=O)N(C)C1=O` as the compound, how does the Potency read?
A: Its Potency is “inactive”.

Q: Which Potency does the source give for `CC/C=C(\C(=O)N[C@@H]1C(=O)N2C(C(=O)OCOC(=O)C(C)(C)C)=C(COC(N)=O)CS[C@H]12)c1csc(N)n1` here?
A: The Potency was “inactive”.

Q: With `Oc1cn2c(n1)Nc1ccc(Cl)c(Cl)c1C2` as the compound, how does the Potency read?
A: The Potency was “inactive”.

Q: How did the Potency turn out when `OCCN1CCN(CCCN2c3ccccc3Sc3ccc(Cl)cc32)CC1` was run?
A: The Potency was 25.1 µM (active).

Q: With `CC1CC(OC(=O)C(O)c2ccccc2)CC(C)(C)N1C` (stereo not given) as the compound, how does the Potency read?
A: Its Potency is “inactive”.

Q: Which Potency does the source give for `CCN(CC)CCNC(C(=O)OCCC(C)C)c1ccccc1` (stereo not given) here?
A: Its Potency is “inactive”.

Q: `O=C(O)c1ccccc1-c1ccc(C(F)(F)F)cc1` was tested. Which Potency did it give?
A: The Potency was “inactive”.

Q: With `O=C1NS(=O)(=O)c2ccccc21` as the compound, how does the Potency read?
A: The Potency was “inactive”.

Q: With `CC1=C(C/C=C(\C)CCC[C@H](C)CCC[C@H](C)CCCC(C)C)C(=O)c2ccccc2C1=O` as the compound, how does the Potency read?
A: The Potency was “inactive”.

Q: `CCOc1nc2cccc(C(=O)O)c2n1Cc1ccc(-c2ccccc2-c2nn[nH]n2)cc1` was tested. Which Potency did it give?
A: Its Potency is “inactive”.

Q: How did the Potency turn out when `CC1(C)CO[C@@H](CC(=O)O)CN1` was run?
A: The Potency was “inactive”.

Q: `CCCCN(CCCC)CCCOC(=O)c1ccc(N)cc1` was tested. Which Potency did it give?
A: Its Potency is “inactive”.
